Unmarked numbers belong to inactive results. Entries that show only a call come without a potency. For some assays here: Potency and affinity values are given separately. Calls of active or inactive are those of the source. Unless noted, the rule behind the calls is not given here.
Key:
[1] = antimalarial activity against Dd2 strain (AID 2302;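 active = growth inhibition above 50% at the single 2 µM test dose, taken to imply half-maximal potency below 2 µM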); details: P. falciparum Dd2 in RBCs, LDH growth readout, 72 h; at 2 µM; hits give high values
[2] = HepG2 cytotoxicity, primary screen, cytotoxicity control for P. falciparum antimalarial project, cell-based, ATP luminescence (AID 2303;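 active = inhibition above 50%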); details: HepG2 viability, 24-48 h, at 10 µM, hits give high values
[3] = molecular target: L-lactate dehydrogenase (Plasmodium falciparum (isolate CDC / Honduras)) (UniProt Q27743); assay: PfLDH activity inhibition – cell lysate, 3D7 strain, counter-screen for P. falciparum growth inhibition project (AID 2304); details: P. falciparum 3D7 crude extract, LDH APAD/NBT absorbance; at 2 µM; hits give high values
[4] = inhibition of 3D7 malaria parasite growth – strain 3D7 (AID 2306); details: P. falciparum 3D7 erythrocytic growth, LDH absorbance, 72 h; at 2 µM; hits give high values
[5] = molecular target: Calcium-dependent protein kinase 1 (Plasmodium falciparum (isolate 3D7)) (UniProt P62344); assay: PfCDPK1 kinase inhibitors, biochemical, TCAMS library (AID 1159585; cut-off not given, nearly all actives have IC50 up to about 0.98 µM;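 note: inhibitors leave more ATP so luminescence rises with inhibition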); details: recombinant PfCDPK1, Kinase-Glo ATP depletion luminescence
[6] = molecular target: Plasmodium falciparum protein kinase 6 (PK6, PF3D7_1337100) (UniProt Q8IDW1); assay: PfPK6 kinase inhibitors, biochemical, TCAMS library (AID 1159586); details: recombinant PfPK6, Kinase-Glo ATP depletion luminescence
[7] = molecular target: Protein kinase 7 (PK7), Plasmodium falciparum 3D7 (PF3D7_0213400) (UniProt Q7YTF7); assay: inhibition of Plasmodium PK7 catalytic activity – biochemical, TCAMS antimalarial set, Kinase-Glo luminescence (AID 1159587); details: recombinant PfPK7, Kinase-Glo ATP depletion luminescence
[8] = molecular target: Calcium-dependent protein kinase 4 (Plasmodium falciparum (isolate 3D7)) (UniProt Q8IBS5); assay: PfCDPK4 kinase inhibitors, biochemical, TCAMS library (AID 1159588; cut-off not given, nearly all actives have IC50 up to about 0.91 µM); details: recombinant PfCDPK4, Kinase-Glo ATP depletion luminescence
Sequence of Calcium-dependent protein kinase 4 (Plasmodium falciparum (isolate 3D7)) (Q8IBS5 whole entry, looked up): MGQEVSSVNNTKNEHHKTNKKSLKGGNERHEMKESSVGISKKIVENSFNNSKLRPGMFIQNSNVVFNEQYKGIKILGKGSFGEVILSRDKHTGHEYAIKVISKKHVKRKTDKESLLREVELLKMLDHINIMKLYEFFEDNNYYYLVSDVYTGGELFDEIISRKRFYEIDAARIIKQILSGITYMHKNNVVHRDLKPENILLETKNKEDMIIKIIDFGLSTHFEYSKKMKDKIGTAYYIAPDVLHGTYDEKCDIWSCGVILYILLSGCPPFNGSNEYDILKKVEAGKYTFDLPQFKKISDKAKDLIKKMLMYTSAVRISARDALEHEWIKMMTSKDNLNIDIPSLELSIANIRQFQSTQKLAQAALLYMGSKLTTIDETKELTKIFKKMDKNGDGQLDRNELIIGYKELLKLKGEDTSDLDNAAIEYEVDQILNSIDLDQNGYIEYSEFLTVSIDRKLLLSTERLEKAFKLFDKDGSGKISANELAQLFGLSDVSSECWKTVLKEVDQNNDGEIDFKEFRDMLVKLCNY

Sequence of Calcium-dependent protein kinase 1 (Plasmodium falciparum (isolate 3D7)) (P62344 whole entry, looked up): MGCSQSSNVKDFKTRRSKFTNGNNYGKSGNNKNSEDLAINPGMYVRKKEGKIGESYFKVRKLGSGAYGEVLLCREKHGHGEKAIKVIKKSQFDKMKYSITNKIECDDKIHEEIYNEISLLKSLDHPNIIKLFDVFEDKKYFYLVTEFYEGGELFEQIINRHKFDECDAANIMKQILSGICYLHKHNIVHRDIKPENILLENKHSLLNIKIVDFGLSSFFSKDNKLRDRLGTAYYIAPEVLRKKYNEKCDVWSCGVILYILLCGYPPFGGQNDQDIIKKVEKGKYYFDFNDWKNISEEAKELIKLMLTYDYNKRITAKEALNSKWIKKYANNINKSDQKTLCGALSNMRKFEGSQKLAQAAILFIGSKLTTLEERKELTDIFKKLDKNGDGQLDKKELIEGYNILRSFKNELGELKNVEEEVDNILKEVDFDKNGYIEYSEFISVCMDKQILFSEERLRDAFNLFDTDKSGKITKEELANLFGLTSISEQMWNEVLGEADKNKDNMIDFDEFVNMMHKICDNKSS
Sequence of Plasmodium falciparum protein kinase 6 (PK6, PF3D7_1337100) (Q8IDW1 1-305): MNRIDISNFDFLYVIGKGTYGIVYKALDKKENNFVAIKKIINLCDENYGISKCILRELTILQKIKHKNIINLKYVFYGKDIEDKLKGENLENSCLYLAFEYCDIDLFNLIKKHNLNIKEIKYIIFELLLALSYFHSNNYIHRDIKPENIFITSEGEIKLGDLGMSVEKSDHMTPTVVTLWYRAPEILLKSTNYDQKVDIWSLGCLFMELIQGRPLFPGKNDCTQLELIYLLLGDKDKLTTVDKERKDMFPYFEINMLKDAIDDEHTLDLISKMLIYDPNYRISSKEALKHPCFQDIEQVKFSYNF
Sequence of Protein kinase 7 (PK7), Plasmodium falciparum 3D7 (PF3D7_0213400) (Q7YTF7 1-343): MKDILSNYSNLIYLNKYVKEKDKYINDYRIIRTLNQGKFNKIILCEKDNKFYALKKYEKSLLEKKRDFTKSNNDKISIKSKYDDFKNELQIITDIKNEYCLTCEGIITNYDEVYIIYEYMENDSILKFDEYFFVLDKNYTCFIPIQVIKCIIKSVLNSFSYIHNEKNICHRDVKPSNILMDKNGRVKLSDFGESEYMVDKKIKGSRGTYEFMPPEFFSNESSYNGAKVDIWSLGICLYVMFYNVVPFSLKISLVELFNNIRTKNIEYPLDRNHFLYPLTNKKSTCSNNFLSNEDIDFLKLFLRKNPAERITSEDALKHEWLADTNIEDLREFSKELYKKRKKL
Sequence of L-lactate dehydrogenase (Plasmodium falciparum (isolate CDC / Honduras)) (Q27743 whole entry, looked up): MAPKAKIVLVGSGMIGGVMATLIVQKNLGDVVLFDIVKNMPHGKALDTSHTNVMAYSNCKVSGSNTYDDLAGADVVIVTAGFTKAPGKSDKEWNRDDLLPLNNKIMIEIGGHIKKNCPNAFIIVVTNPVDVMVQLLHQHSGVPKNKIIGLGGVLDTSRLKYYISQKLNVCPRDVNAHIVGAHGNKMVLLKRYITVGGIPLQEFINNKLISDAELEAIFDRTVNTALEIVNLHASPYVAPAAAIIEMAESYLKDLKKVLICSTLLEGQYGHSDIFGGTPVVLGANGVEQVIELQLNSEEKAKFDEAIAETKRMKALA

Row | Compound | growth inhibition [1] | inhibition [2] | inhibition [3] | growth inhibition [4] | outcome [5] | outcome [6] | outcome [7] | outcome [8]
1 | Cc1cc(OCCCN2CCC(NS(=O)(=O)c3cccc(Br)c3)C2)c2ccccc2n1 (stereo not given) | 40% | 13% | 3% | 86% (active) | inactive | inactive | inactive | inactive
2 | CC(C)c1ccc(-c2noc(SCC(=O)N3CCCCC3C)n2)cc1 (stereo not given) | 92% (active) | 21% | 2% | 92% (active) | inactive | inactive | inactive | inactive
3 | CCNc1cc(CCCC(=O)OCC)nc(Nc2ccc(C)cc2)n1 | 63% (active) | 17% | -4% | 101% (active) | inactive | inactive | inactive | inactive
4 | CCOc1cc(C)ccc1N1CCN(CCCCNC(=O)c2ccc(NC(=O)c3ccc(Cl)cc3)cc2)CC1 | 46% | 19% | -5% | 100% (active) | inactive | inactive | inactive | inactive
5 | COc1ccc(CCNc2ccnc3cc(Cl)ccc23)cc1OC | 92% (active) | 4% | -7% | 101% (active) | inactive | inactive | inactive | inactive
6 | O=C(CCNc1ccnc(NCCc2ccccc2)n1)Nc1ccccc1 | 19% | 7% | 2% | 89% (active) | inactive | inactive | inactive | inactive
7 | CCOC(=O)/C(=N\OC(C)(C)C(=O)NCc1ccc(O)c(O)c1)c1csc(NC(c2ccccc2)(c2ccccc2)c2ccccc2)n1 | 99% (active) | 13% | -3% | 100% (active) | inactive | inactive | inactive | inactive
8 | COc1cc(CCOc2c(C)nc(N)nc2N)cc(OC)c1OC | -3% | 59% (active) | 4% | 93% (active) | inactive | inactive | inactive | inactive
9 | O=S(=O)(Nc1cc2c(cc1OCCCN1CCCCC1)CCNCC2)c1ccc(-c2ccc(Cl)cc2)cc1 | 19% | 77% (active) | 2% | 100% (active) | inactive | inactive | inactive | inactive
10 | COc1ccc2nccc([C@@H](O)CN3CCC(NCCOc4cc(C(F)(F)F)ccc4F)CC3)c2c1 | 83% (active) | 13% | 2% | 100% (active) | inactive | inactive | inactive | inactive
11 | CC(=O)Nc1ncc(C(=O)Nc2cccc(-c3cccc(-c4nc5ccc(F)cc5[nH]4)c3)c2)s1 | 93% (active) | 27% | 5% | 101% (active) | inactive | inactive | inactive | inactive
12 | CCN1CCN(c2cc(C)c3cc(NC(=O)c4ccc(Br)o4)ccc3n2)CC1 | 13% | -8% | -7% | 98% (active) | inactive | inactive | inactive | inactive
13 | COc1cc2cc(Cc3cnc(N)nc3N)ccc2c(OC)c1OC | 2% | 1% | 7% | 97% (active) | inactive | inactive | inactive | inactive
14 | c1cncc(-c2cc(N3CCc4ccccc4C3)nc(-c3ccncc3)n2)c1 | 100% (active) | 56% (active) | -5% | 100% (active) | inactive | inactive | inactive | inactive
15 | Clc1ccc2c(N3CCN(CCN4CCN(c5ccnc6cc(Cl)ccc56)CC4)CC3)ccnc2c1 | 100% (active) | 10% | 1% | 99% (active) | inactive | inactive | inactive | inactive
16 | O=C(NC1CC1)c1ccc2cc(C(=O)N3Cc4ccccc4C(c4ccccc4)C3)ccc2c1 (stereo not given) | 64% (active) | -2% | 1% | 97% (active) | inactive | inactive | inactive | inactive
17 | CNC(=O)c1cnc(Nc2ccc(OCC(O)CN(C)C)cc2)nc1Nc1cccc(OC(C)C)c1 (stereo not given) | 100% (active) | 21% | 1% | 103% (active) | inactive | inactive | inactive | inactive
18 | CCN(CC)CCNC(=O)/C(=C/C=C/c1cc2cc(Cl)c(Cl)cc2[nH]1)OC | 31% | 30% | -4% | 88% (active) | inactive | inactive | inactive | inactive
19 | Cc1cc(NN=Cc2ccccc2)c2cc(F)ccc2n1 | 94% (active) | 11% | -1% | 101% (active) | inactive | inactive | inactive | inactive
20 | CCCc1cc(OC)c(C[C@@H]2c3cc(O)c(Cl)cc3CCN2C)cc1OC | 98% (active) | 3% | 8% | 98% (active) | inactive | inactive | inactive | inactive

Row | Compound | growth inhibition [1] | inhibition [2] | inhibition [3] | growth inhibition [4] | outcome [5] | outcome [6] | outcome [7] | outcome [8]
21 | CC1CCN(c2nc(C(=O)NCCc3ccc(Cl)c(Cl)c3)c(C(C)C)s2)CC1 | 38% | -3% | 3% | 88% (active) | inactive | inactive | inactive | inactive
22 | O=S(=O)(c1csc2ccccc12)N(CCC(O)(C(F)(F)F)C(F)(F)F)Cc1cccc(O)c1 | 100% (active) | -11% | 7% | 101% (active) | inactive | inactive | inactive | inactive
23 | Nc1cc(-c2cccc(Cl)c2)nn1-c1ccnc2cc(Cl)ccc12 | 33% | -3% | -2% | 99% (active) | inactive | inactive | inactive | inactive
24 | Cc1cc(NC(=O)Nc2ccc3ncccc3c2)c2ccccc2n1 | 27% | 6% | -3% | 93% (active) | inactive | inactive | inactive | inactive
25 | COc1ccc2nccc(NN=Cc3ccncc3)c2c1 | 95% (active) | 4% | -3% | 99% (active) | inactive | inactive | inactive | inactive
26 | CSCCC(C(=O)O)N1C(=O)c2ccccc2C1=O (stereo not given) | -3% | -4% | -1% | 91% (active) | inactive | inactive | inactive | inactive
27 | O=C(Nc1ccc(CCNCc2ccccc2)cc1)Nc1ccc(OC(F)(F)F)cc1 | 22% | -2% | -2% | 102% (active) | inactive | inactive | inactive | inactive
28 | O=C(/C=C/c1ccc(C(F)(F)F)cc1)NCCCCCN1CCN(C(=O)Nc2ccc(Cl)c(Cl)c2)CC1 | -4% | 37% | 5% | 95% (active) | inactive | inactive | inactive | inactive
29 | COc1ccc(-c2nc3cccnc3n2CC(=O)Nc2c(C)cc(C)cc2C)c(OC)c1 | 21% | 77% (active) | 1% | 91% (active) | inactive | inactive | inactive | inactive
30 | c1cc(CNC2Cc3ccc(-c4cccs4)cc3C2)cc(-n2ccnc2)c1 (stereo not given) | 63% (active) | 0% | -1% | 100% (active) | inactive | inactive | inactive | inactive
31 | O=C(Nc1ccc(Cl)cc1)Nc1ccc2c(c1)N1CCN=C1S2 | 100% (active) | 15% | -1% | 99% (active) | inactive | inactive | inactive | inactive
32 | CC(C)(C)c1ccc(C(=O)Nc2ccc3nc4c(c(N)c3c2)CCCC4)cc1 | 99% (active) | 21% | -4% | 100% (active) | inactive | inactive | inactive | inactive
33 | O=C(NCc1ccccc1S(=O)c1ccccc1CO)C(F)(F)F (stereo not given) | 2% | 50% (active) | 0% | 98% (active) | inactive | inactive | inactive | inactive
34 | Oc1ccccc1CN1CCC2(CCCN(Cc3ccccc3F)C2)C1 (stereo not given) | 83% (active) | 13% | -2% | 98% (active) | inactive | inactive | inactive | inactive
35 | Cc1c(CCC#N)c(NCc2ccccc2)n2c(nc3ccccc32)c1C#N | 99% (active) | 16% | 2% | 100% (active) | inactive | inactive | inactive | inactive
36 | Cc1ccc(CN2CCCN(Cc3cccc(NC(=O)c4cc5ccccc5s4)c3)CC2)cc1C | 33% | 44% | -3% | 92% (active) | inactive | inactive | inactive | inactive
37 | Cc1cccc2[nH]c(-c3ccc(-c4cccc(NC(=O)NCc5cccc(F)c5)c4)s3)nc12 | 8% | 24% | -2% | 88% (active) | inactive | inactive | inactive | inactive
38 | C[C@@H]1CN(c2cnn(Cc3ccc(NC(=O)Nc4ccc(-c5ccccc5)cc4)cc3)c(=O)c2Cl)C[C@H](C)N1 | 46% | 82% (active) | -3% | 100% (active) | inactive | inactive | inactive | inactive
39 | CNCCNCc1cccc(-c2cccc(-c3nc4ccc(C(F)(F)F)cc4[nH]3)c2)c1 | 97% (active) | 22% | -2% | 100% (active) | inactive | inactive | inactive | inactive
40 | O=C(/C=C/c1ccc(Cl)c(Cl)c1)NCCCCCN1CCC(CCCNC(=O)Nc2ccc(C(F)(F)F)cc2)CC1 | 19% | -2% | -7% | 91% (active) | inactive | inactive | inactive | inactive

— PubChem BioAssay
